Results as given in PubChem BioAssay (NCATS).
Records with an inconclusive call do not appear. Where a call stands in place of a potency, no number is given. Unmarked numbers belong to inactive results. Activity calls are given as the source filed them. Calls come from the whole dose curve; as a rule, active = well fitted cell-killing curve with a large enough effect; inconclusive = small, poorly fitted or top-dose-only effect, or effect the other way; inactive = flat fitted curve, though single readings scatter.

What was measured:
Assay in all cases: Primary qHTS to identify gynecologic anti-cancer compounds using libraries of approved drugs and bioactive compounds (AID 1345084); note: nearly all actives have a fitted effect of over 55% in size
Settings in all cases: Gynecologic cancer cell panel viability, ATPlite luminescence, 48 h; series mostly up to 57.5 µM
[1] = test system: SKOV3
Procedure, shortened: (§1)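 Luminescence from the ATPlite ATP-monitoring reagent indicates viable cell number; lower signal means cytotoxicity. Cells received compound 16 h after seeding and were exposed for 48 h across five concentrations.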

[2] = test system: Tov-21-G
Procedure, shortened: as §1

[3] = test system: Tov112D
Procedure, shortened: as §1
Potency is the fitted concentration of half-maximal effect.

Compound: Cc1nc(NC(=O)N2CCCC2C(N)=O)sc1-c1ccnc(C(C)(C)C(F)(F)F)c1 (stereo not drawn)
- Potency [1]: 8.91 µM (active)
- Potency [2]: inactive
- Potency [3]: inactive

Compound: C=C[C@@]1(C)CCC2C(=CCC3[C@]2(C)CCC[C@@]3(C)C(=O)O)C1 (stereo partly drawn)
- Potency [1]: inactive
- Potency [2]: inactive

Compound: C=C1CC2OC(=O)C(=C)C2C(OC(=O)/C(C)=C\C)CC2(C)OC1=CC2=O (stereo not drawn)
- Potency [1]: 11.2 µM (active)
- Potency [2]: 11.2 µM (active)
- Potency [3]: inactive

Compound: CCN(CC)CCCCCCNc1cc(OC)cc2c(C)ccnc12
- Potency [1]: inactive
- Potency [2]: inactive

Compound: CC(=O)O[C@H]1[C@H](O)C[C@@]2(C)C(CC[C@]3(C)C2CC=C2C4CC(C)(C)CC[C@]4(C(=O)O)CC[C@]23C)C1(C)C (stereo partly drawn)
- Potency [1]: 11.2 µM (active)

Compound: C=CC(C)(O)CC/C=C(\C)C(=O)OC1C(O)C(CO)OC(OC(=O)C23CCC(C)(C)CC2C2=CCC4C5(C)CCC(OC6OC(COC7OCC(OC(C)=O)C(O)C7OC7OC(COC(C)=O)C(O)C(O)C7OC(C)=O)C(O)C(O)C6OC6OCC(O)C(O)C6O)C(C)(C)C5CCC4(C)C2(C)C(O)C3O)C1OC1OCC(OC2OCC(O)C(OC3OCC(O)C(O)C3O)C2O)C(O)C1O (stereo not drawn)
- activity change, negative = cytotoxicity [1]: 0.6% [at 6.55 µM]
- activity change, negative = cytotoxicity [2]: -26.1% [at 6.55 µM]

Compound: CCS(=O)c1nc(-c2cccc(OCc3ccccc3)c2)cc(C(F)(F)F)n1 (stereo not drawn)
- Potency [1]: inactive
- Potency [2]: inactive
- Potency [3]: inactive

Compound: CC(C)n1cnc2c(-c3cnc(N)nc3)nc(N3CCOCC3)nc21
- Potency [1]: 1.26 µM (active)

Compound: CN(C)CCN(Cc1ccc(-c2ccc(CNCCc3ccccc3)cc2)cc1)C(=O)CCC1CCCC1
- Potency [1]: 15.8 µM (active)
